Experimental data reported in PubChem BioAssay (EPA / NIEHS).
The source made the active and inactive calls. Rule for the calls: active = hit-call score of the fitted dose curve at least 0.9, where 1 is the maximum; inactive = score below 0.9.

Read-out: Keratin 19 (KRT19), KRT19 (gene 3880)
Assay: LTEA_HepaRG_KRT19: Life Technologies and Expression Analysis (LTEA) Assay for Keratin 19 (KRT19) using HepaRG (AID 2283512)
Details: mRNA level, 48 h; actives raise or lower the signal
How it was run: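 KRT19 transcript measured by TaqMan qRT-PCR, referenced to three housekeeping genes, after HepaRG cells received test chemicals for 48 h. Eight half-log concentrations, top 100 uM, 0.5% DMSO vehicle; increases and decreases both fitted.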

SMILES | outcome
Cc1ccc([N+](=O)[O-])cc1N | inactive
Nc1ccc(C(=O)O)cc1 | inactive
C1CNCCN1 | inactive
